# Results from PMC13423814.
# Key:
# Settings in all cases: DSSO, in cells
# [1] = target: HSPE1 (UniProt P61604)
# [2] = target: MDH2 (UniProt P40926)
# [3] = target: MLEC (UniProt Q14165)
# [4] = target: PDIA5 (UniProt Q14554)
# [5] = target: STT3A (UniProt P46977)
# [6] = target: STT3B (UniProt Q8TCJ2)
# [7] = target: MRTO4 (UniProt Q9UKD2)
# [8] = target: RSL24D1 (UniProt Q9UHA3)
# [9] = target: MTHFD2 (UniProt P13995)
# [10] = target: MTPAP (UniProt Q9NVV4)
# [11] = target: MYBBP1A (UniProt Q9BQG0)
# [12] = target: RPL7L1 (UniProt Q6DKI1)
# [13] = target: SERBP1 (UniProt Q8NC51)
# [14] = target: MYDGF (UniProt Q969H8)
# [15] = target: MYEF2 (UniProt Q9P2K5)
# [16] = target: MYL6 (UniProt P60660)
# Chain of MYL6 (P60660 whole entry): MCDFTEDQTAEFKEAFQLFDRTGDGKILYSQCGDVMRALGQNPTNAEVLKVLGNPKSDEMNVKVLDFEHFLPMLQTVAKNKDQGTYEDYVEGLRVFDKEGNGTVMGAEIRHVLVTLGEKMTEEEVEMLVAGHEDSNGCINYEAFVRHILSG
# [17] = target: MYO18A (UniProt Q92614)
# [18] = target: NAA15 (UniProt Q9BXJ9)
# [19] = target: NAT10 (UniProt Q9H0A0)
# [20] = target: NCAPH (UniProt Q15003)
# Chain of NCAPH (Q15003 whole entry): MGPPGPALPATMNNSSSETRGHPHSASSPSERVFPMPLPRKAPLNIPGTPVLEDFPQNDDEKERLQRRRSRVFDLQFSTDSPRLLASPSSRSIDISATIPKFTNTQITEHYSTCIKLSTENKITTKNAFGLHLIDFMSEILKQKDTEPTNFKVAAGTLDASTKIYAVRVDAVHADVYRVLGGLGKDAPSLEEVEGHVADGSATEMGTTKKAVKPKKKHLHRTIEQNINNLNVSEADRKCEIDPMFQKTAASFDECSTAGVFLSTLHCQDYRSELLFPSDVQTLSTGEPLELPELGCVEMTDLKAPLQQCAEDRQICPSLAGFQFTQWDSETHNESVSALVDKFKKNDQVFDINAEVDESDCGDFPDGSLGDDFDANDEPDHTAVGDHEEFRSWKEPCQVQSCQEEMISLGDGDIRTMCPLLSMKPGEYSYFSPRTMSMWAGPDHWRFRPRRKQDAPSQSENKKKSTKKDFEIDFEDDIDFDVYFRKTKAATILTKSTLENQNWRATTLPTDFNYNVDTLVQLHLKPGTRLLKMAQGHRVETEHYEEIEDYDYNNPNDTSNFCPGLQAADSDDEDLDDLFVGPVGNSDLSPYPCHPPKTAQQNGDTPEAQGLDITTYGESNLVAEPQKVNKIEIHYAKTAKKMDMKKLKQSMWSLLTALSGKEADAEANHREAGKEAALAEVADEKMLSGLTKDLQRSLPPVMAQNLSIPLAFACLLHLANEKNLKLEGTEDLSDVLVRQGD
# [21] = target: NCBP1 (UniProt Q09161)
# [22] = target: NDRG1 (UniProt Q92597)
# [23] = target: NDUFA12 (UniProt Q9UI09)
# [24] = target: NDUFS1 (UniProt P28331)
# [25] = target: NIPSNAP1 (UniProt Q9BPW8)
# Chain of NIPSNAP1 (Q9BPW8 whole entry): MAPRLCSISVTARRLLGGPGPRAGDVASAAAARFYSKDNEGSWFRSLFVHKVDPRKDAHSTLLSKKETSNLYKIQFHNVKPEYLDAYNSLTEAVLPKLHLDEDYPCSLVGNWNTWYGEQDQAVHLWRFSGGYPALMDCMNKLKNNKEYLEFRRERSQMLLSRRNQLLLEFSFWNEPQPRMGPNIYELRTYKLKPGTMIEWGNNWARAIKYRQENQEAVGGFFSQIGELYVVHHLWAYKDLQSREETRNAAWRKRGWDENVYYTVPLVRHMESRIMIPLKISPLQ
# [26] = target: NOC3L (UniProt Q8WTT2)
# [27] = target: NOL7 (UniProt Q9UMY1)
# Chain of NOL7 (Q9UMY1 whole entry): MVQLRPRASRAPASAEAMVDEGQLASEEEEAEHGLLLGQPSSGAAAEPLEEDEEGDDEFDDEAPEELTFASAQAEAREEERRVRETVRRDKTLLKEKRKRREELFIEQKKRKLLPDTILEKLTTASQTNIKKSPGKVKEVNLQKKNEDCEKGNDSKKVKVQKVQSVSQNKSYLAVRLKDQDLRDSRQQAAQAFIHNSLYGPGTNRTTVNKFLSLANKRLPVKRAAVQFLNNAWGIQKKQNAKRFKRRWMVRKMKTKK
# [28] = target: NOLC1 (UniProt Q14978)
# [29] = target: UTP11 (UniProt Q9Y3A2)
# [30] = target: NOP16 (UniProt Q9Y3C1)
# [31] = target: NOP53 (UniProt Q9NZM5)
# [32] = target: NUCB2 (UniProt P80303)
# Chain of FBL, P22087 (P22087 whole entry): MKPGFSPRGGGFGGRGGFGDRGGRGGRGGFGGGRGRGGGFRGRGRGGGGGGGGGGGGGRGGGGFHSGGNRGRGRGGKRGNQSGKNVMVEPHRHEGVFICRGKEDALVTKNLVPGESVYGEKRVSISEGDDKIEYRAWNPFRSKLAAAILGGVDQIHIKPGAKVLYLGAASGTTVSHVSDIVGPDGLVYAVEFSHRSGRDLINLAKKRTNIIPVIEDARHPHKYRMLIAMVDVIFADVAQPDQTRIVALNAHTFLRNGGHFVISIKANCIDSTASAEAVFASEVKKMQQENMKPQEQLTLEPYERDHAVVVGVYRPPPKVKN
# Chain of RPN1, P04843 (P04843 whole entry): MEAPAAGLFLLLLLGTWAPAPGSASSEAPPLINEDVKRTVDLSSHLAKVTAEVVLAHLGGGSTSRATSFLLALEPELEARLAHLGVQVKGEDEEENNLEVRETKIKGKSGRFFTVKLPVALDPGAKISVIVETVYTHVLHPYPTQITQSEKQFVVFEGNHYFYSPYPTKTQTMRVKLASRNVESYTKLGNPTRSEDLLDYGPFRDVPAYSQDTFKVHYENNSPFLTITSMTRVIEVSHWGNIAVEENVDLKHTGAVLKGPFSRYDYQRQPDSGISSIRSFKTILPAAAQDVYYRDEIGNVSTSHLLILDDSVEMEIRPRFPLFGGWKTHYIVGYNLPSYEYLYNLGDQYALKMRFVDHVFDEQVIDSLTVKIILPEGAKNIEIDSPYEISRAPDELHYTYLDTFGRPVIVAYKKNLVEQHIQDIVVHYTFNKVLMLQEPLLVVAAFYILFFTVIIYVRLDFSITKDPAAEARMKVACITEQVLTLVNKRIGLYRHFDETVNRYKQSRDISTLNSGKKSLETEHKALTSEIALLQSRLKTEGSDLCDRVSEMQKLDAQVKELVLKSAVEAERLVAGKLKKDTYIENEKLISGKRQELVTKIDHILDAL
# Chain of PPIF, P30405 (P30405 whole entry): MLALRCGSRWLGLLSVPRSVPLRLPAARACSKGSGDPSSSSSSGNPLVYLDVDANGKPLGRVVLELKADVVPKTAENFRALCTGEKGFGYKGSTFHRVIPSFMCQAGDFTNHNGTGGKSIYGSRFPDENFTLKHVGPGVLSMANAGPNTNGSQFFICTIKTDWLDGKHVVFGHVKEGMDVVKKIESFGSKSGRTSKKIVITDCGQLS
# Chain of MYH9, P35579 (P35579 whole entry): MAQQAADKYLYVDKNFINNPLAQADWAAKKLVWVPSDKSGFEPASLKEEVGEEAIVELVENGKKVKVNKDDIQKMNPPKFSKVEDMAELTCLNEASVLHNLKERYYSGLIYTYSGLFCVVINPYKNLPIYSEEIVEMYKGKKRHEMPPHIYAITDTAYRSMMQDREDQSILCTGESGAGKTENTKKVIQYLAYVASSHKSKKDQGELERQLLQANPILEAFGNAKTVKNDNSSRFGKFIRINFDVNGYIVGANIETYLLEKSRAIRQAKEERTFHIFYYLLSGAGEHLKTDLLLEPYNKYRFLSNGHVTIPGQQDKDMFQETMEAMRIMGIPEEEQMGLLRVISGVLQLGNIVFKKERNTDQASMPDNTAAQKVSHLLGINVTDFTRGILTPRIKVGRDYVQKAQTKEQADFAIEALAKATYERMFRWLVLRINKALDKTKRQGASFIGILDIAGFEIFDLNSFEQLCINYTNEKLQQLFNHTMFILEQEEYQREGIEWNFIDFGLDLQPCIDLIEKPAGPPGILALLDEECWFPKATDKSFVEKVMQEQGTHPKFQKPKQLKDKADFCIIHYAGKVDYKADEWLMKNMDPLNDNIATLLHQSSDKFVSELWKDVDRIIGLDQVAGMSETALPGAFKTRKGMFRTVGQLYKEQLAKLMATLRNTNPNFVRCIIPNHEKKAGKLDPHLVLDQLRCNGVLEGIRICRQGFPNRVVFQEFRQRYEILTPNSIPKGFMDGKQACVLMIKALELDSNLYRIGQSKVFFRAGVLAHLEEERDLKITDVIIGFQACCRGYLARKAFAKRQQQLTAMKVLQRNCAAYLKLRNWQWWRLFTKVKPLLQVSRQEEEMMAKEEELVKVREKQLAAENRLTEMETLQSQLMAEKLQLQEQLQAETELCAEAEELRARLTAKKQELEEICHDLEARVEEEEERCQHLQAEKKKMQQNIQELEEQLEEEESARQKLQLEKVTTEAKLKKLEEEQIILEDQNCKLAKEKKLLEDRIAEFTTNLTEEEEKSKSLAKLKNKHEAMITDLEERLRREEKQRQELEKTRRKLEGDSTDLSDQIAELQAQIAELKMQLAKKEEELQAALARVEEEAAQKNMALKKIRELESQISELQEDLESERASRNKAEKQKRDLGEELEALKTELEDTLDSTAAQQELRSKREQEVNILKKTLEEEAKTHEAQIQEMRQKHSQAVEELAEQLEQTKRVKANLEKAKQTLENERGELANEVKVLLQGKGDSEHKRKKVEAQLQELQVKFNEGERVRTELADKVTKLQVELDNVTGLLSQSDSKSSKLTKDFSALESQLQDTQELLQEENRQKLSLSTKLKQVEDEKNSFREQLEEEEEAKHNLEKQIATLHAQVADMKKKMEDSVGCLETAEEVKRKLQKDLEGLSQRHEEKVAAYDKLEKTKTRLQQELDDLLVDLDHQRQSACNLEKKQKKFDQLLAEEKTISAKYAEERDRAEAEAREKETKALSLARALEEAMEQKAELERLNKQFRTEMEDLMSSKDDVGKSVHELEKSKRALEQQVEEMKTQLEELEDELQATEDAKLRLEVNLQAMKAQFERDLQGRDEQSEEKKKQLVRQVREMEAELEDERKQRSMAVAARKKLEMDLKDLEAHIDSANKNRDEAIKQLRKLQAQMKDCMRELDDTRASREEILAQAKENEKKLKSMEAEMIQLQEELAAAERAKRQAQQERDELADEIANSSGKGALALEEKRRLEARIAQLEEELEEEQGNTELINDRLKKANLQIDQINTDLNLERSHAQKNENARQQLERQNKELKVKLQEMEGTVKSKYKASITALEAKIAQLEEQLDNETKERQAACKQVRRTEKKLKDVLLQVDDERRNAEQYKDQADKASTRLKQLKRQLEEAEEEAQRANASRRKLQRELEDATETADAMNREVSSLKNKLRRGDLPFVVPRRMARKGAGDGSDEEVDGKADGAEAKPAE
# Chain of MTHFD2 (P13995 whole entry): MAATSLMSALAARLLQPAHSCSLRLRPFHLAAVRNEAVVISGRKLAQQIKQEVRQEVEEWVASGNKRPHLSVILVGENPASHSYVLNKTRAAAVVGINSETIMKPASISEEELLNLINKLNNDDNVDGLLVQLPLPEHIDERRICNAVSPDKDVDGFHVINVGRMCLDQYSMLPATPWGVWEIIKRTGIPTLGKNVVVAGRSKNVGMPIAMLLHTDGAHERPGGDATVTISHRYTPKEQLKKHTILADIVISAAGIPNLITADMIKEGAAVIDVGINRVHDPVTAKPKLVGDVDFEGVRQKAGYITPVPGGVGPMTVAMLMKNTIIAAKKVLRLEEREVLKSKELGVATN
# Chain of NDUFA2, O43678 (O43678 whole entry): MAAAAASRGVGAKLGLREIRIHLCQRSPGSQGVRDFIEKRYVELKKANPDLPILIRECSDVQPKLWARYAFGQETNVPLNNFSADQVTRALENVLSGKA
substance,measurement,setting,value
"PPIF, P30405",cross-linked residues,[1],K182 - K40
same,cross-linked residues,[2],K190 - K239
"ALDH1B1, P30837",cross-linked residues,[2],K429 - K239
"RPN1, P04843",cross-linked residues,[3],K176 - K246
same,cross-linked residues,[4],K187 - K460
same,cross-linked residues,[5],K258 - K695
same,cross-linked residues,[6],K258 - K773
"GTPBP4, Q9BZE4",cross-linked residues,[7],K187 - K163
same,cross-linked residues,[8],K522 - K128
"PMPCB, O75439",cross-linked residues,[9],K219 - K286
"LRPPRC, P42704",cross-linked residues,[10],K868 - K571
"RPL27, P61353",cross-linked residues,[11],K59 - T987
same,cross-linked residues,[12],K59 - K36
same,cross-linked residues,[13],K93 - K39
"PRKCSH, P14314",cross-linked residues,[14],K436 - K161
"HNRNPM, P52272",cross-linked residues,[15],K381 - K323
"MYH9, P35579",cross-linked residues,[16],K1459 - K81
same,cross-linked residues,[17],K1867 - K1727
"RPL6, Q02878",cross-linked residues,[18],K100 - K590
"BMS1, Q14692",cross-linked residues,[19],S398 - K689
"SMC2, O95347",cross-linked residues,[20],K177 - K152
"NCBP2, P52298",cross-linked residues,[21],K7 - K17
"ATP1A1, P05023",cross-linked residues,[22],K444 - K280
"NDUFA7, O95182",cross-linked residues,[23],S32 - K101
"NDUFA2, O43678",cross-linked residues,[24],K98 - K531
"NIPSNAP2, O75323",cross-linked residues,[25],K148 - K279
"DDX54, Q8TDD1",cross-linked residues,[26],Y763 - K436
"FBL, P22087",cross-linked residues,[27],K102 - K121
same,cross-linked residues,[28],K102 - K647
same,cross-linked residues,[29],K102 - K197
"RPL7A, P62424",cross-linked residues,[30],K125 - K138
same,cross-linked residues,[31],K125 - K157
same,cross-linked residues,[13],K20 - K39
"TMED10, P49755",cross-linked residues,[32],K140 - K281
